Reference: PubChem BioAssay AID624483 (NMMLSC, 2012)
Among all 360,000 compounds or so, about 11,000 (3.1%) were called active. Not shown: some 2% with an inconclusive outcome. This excerpt belongs to a sample that is enriched for actives. A number with no mark means an inactive call. Rule as the data show it: active = fluorescence intensity above about 16000; inconclusive = no clear call, values can overlap the other calls; inactive = below that.

experiment: counter-screen for toxin protease inhibitors: compound fluorescence, primary screen, artefact control for toxin protease inhibitor project, biochemical, multiplex microsphere, HTS (AID 624483); conditions: compound autofluorescence counterscreen, microsphere flow cytometry; hits give high values

Compared with Cc1ccc(NC(=O)[C@H](Cc2ccccc2)NC(=O)CC[C@H]2O[C@@H](n3ccc(=O)[nH]c3=O)[C@H](O)[C@@H]2O)cc1C, Cc1ccc(NC(=O)c2oc(=O)c3ccccc3c2-c2ccccc2)c(C)c1 is lower in fluorescence intensity: 5530 for the first, 2070 for the second.

First: CCOC(=O)C1(C)CCCN(C(=O)c2cccc(Cl)c2)C1 (stereo unspecified)
Second: CCOC(=O)C1CCCN(C(=O)c2cc(-c3cccs3)oc2C)CC1 (stereo unspecified)
The fluorescence intensity of the first is higher: 3450 for the first, 2870 for the second.

Going from CC(=NCc1ccc2c(c1)OCO2)c1c(O)[nH]c(=O)[nH]c1=O to CC(=NCC1CCCO1)c1c(O)[nH]c(=O)[nH]c1=O (stereo unspecified), the fluorescence intensity falls from 4690 to 2530.

First: COCCn1c(CN2CCC(Cc3ccccc3)CC2)nc2c1c(=O)n(C)c(=O)n2C
Second: CC1CCN(Cc2nc3c(c(=O)n(C)c(=O)n3C)n2CCc2ccccc2)CC1
The fluorescence intensity of the first is lower: 2950 for the first, 3630 for the second.

First: Cc1ccc2c(c1)nnc1nnc(SCC(=O)O)n12
Second: CC(=O)N1CCN(C(=O)c2cc(-c3ccc(C)o3)nc3ccccc23)CC1
The fluorescence intensity of the first is lower: 6320 for the first, 7930 for the second.

Going from CCOc1ccc(CCN2C(=O)C(=O)N([C@@H](Cc3ccc(O)cc3)CN3CCC[C@H]3CN3C(=O)C(=O)NC[C@@H]3CC(C)C)C[C@@H]2Cc2ccccc2)cc1 to COc1ccc(S(=O)(=O)NC(=O)C2(C)CCN2C(=O)c2ccccc2CCc2ccccc2)cc1 (stereo unspecified), the fluorescence intensity falls from 4410 to 3970.

Going from CCN(CCN(C)C)C(=O)c1ccc2nc(C)c(N(C)C(=O)CCc3ccccc3)n2c1 to CCc1nc2c(OCCc3cccc(OC)c3)cccn2c1N(C)C(=O)c1ccc(C)cc1, the fluorescence intensity falls from 3720 to 3510.

First: Cc1c(S(=O)(=O)NCc2ccccc2)c(=O)n(C)c(=O)n1C
Second: CC(C)CCn1cnc2c1c(=O)n(CC(=O)NC(N)=O)c(=O)n2Cc1ccccc1
The fluorescence intensity of the first is higher: 4270 for the first, 3800 for the second.

Compared with CCn1c2ccccc2c2cc(NC(=S)N3CCOCC3)ccc21, CCn1c2ccccc2c2cc(NC(=O)COC(=O)c3cc(S(=O)(=O)N4CCCCC4)ccc3Cl)ccc21 is lower in fluorescence intensity: 2580 for the first, 1830 for the second.

Going from CC1(C)CC(N(Cc2ccccc2)C(=O)Cc2ccccc2)CCO1 (stereo unspecified) to CC(=O)N1CCN(CC(c2ccccc2)c2ccccc2)CC1, the fluorescence intensity falls from 4030 to 3040.

First: COc1ccccc1NC(=O)c1c(Br)cnn1C
Second: CCOc1ccc(NC(=O)c2ccccc2NS(C)(=O)=O)cc1
The fluorescence intensity of the first is lower: 2020 for the first, 9540 for the second.

Going from O=C(NCc1cccs1)c1ccc(Br)o1 to Cc1ccc(F)c(S(=O)(=O)NC(=O)C2(C)CCN2C(=O)CCc2cccs2)c1 (stereo unspecified), the fluorescence intensity rises from 2540 to 3440.

Compared with N#Cc1ccc(-c2ccc(Cl)cc2)nc1Oc1ccc(F)cc1, O=C(c1ccc(Cl)cc1)c1ccc(OCC(O)CN2CCCCC2)cc1 (stereo unspecified) is lower in fluorescence intensity: 9640 for the first, 4210 for the second.

Compared with CC1(Oc2cccc(F)c2)CCN(Cc2ccccc2OC(F)F)C1 (stereo unspecified), Cc1ccccc1CN1CCN(C(=O)c2cccc(F)c2)CC1 is lower in fluorescence intensity: 4130 for the first, 2980 for the second.

Compared with C=C(C)c1cccc(C(C)(C)NC(=O)NC2CCCC2)c1, COc1ccc2cc(C(=O)NCC3CCCO3)[nH]c2c1 (stereo unspecified) is lower in fluorescence intensity: 9090 for the first, 3630 for the second.

Going from O=C(COC(=O)CNC(=O)c1ccco1)Nc1ccc(F)cc1 to O=C(COC(=O)c1ccc[nH]c1=O)Nc1ccc2c(c1)OC(F)(F)O2, the fluorescence intensity rises from 3560 to 5560.

Compared with CC(C)Cn1cnc2c1c(=O)n(CC(=O)NN)c(=O)n2Cc1ccccc1, CC(C)CC(=O)N1CCC(O)(CS(=O)(=O)Cc2ccccc2)CC1 is higher in fluorescence intensity: 4610 for the first, 10100 for the second.

Compared with CCCCn1nnnc1C(c1ccccc1)N1CCN(c2ccccc2OC)CC1 (stereo unspecified), Cn1nnnc1SCC(=O)N1CCN(C(c2ccccc2)c2ccccc2)CC1 is lower in fluorescence intensity: 4370 for the first, 3570 for the second.

Compared with COc1ccc(C(C)=O)cc1COc1ccc(Cl)c(C)c1, COc1ccc(/C=C/C(=O)Nc2c(C)nn(C)c2C)cc1COc1ccc(Br)cc1 is higher in fluorescence intensity: 5920 for the first, 8730 for the second.

Going from COc1ccccc1-c1cc2nc(NCc3cccc(Cl)c3)ccn2n1 to c1cc(-c2ccc3[nH]ccc3c2)n2ccnc2c1, the fluorescence intensity falls from 3660 to 3500.

First: O=C(c1cc2nc(-c3ccccc3)cc(-c3ccccc3)n2n1)N1CCC2(CC1)OCCO2
Second: CC1(C(=O)NCc2cccc3ccccc23)CCN1Cc1ccc(-c2ccccc2)o1 (stereo unspecified)
The fluorescence intensity of the first is lower: 2800 for the first, 3560 for the second.

Compared with CCCCC(=O)N(C)c1c(CC)nc2c(OCc3ccc(Cl)cc3Cl)cccn12, O=C(COc1ccc(Cl)cc1Cl)N/N=C/c1ccccn1 is higher in fluorescence intensity: 3970 for the first, 5790 for the second.

Compared with Cc1ccccc1N1CCN(CC(=O)NCc2ccc(Cl)cc2)CC1, O=C(CN1CCN(Cc2ccccc2)CC1)NC(c1ccccc1)c1ccccc1 is higher in fluorescence intensity: 4200 for the first, 4580 for the second.

Compared with O=C(CN1CCN(S(=O)(=O)c2ccc(Cl)s2)CC1)N1CCCCC1, CC(C)CCOc1ccc(C(=O)Nc2cc(S(=O)(=O)N3CCOCC3)ccc2N2CCOCC2)cc1 is higher in fluorescence intensity: 2870 for the first, 3010 for the second.

Going from Cc1ccc2c(C)c(C(=O)N(C)Cc3ccncn3)oc2c1C to COc1ccc(OC)c(C(=O)c2coc3ccc(OC)cc23)c1, the fluorescence intensity falls from 5730 to 2950.

Going from CSc1ccc(/C=N/NC(=O)c2cccc(Cl)c2)cc1 to O=C(O)c1ccc(F)c(S(=O)(=O)Nc2ccccc2)c1, the fluorescence intensity rises from 2570 to 9990.

Going from CCOC(=O)[C@]12CCCC=C1N(Cc1cccc3ccccc13)C(=O)[C@H](CC(=O)NCC13CC4CC(CC(C4)C1)C3)C2 to COC(=O)[C@]12CCCCC=C1N(Cc1ccco1)C(=O)[C@H](CC(=O)NCC1CCCCC1)C2, the fluorescence intensity falls from 5880 to 4680.

Going from CCCCc1ccc(S(=O)(=O)NC(=O)C2(C)CCN2C(=O)c2ccccc2)cc1 (stereo unspecified) to COc1ccc(CCNC(=O)C2CCCN(S(=O)(=O)c3ccc(OC)cc3)C2)cc1 (stereo unspecified), the fluorescence intensity rises from 3420 to 5700.

Compared with CC(OC(=O)c1ccc(NS(=O)(=O)c2ccc3[nH]c(=O)[nH]c3c2)cc1)C(=O)Nc1cccc(Cl)c1Cl (stereo unspecified), COC(=O)c1ccccc1NS(=O)(=O)c1ccc2[nH]c(=O)[nH]c2c1 is lower in fluorescence intensity: 3440 for the first, 2520 for the second.

First: CC(=O)NS(=O)(=O)c1ccccc1
Second: CSc1ncccc1C(=O)Nc1cccc(S(=O)(=O)N2CCOCC2)c1
The fluorescence intensity of the first is higher: 6630 for the first, 4320 for the second.

Compared with CC(C)(C)C(=O)NC(NC(=S)Nc1ccc(S(N)(=O)=O)cc1)C(Cl)(Cl)Cl (stereo unspecified), CC(=O)Nc1ccc(NC(=O)C2CCCN(S(=O)(=O)c3ccc(Cl)cc3)C2)cc1 (stereo unspecified) is higher in fluorescence intensity: 1960 for the first, 5830 for the second.

Going from Cc1cccc(OCC(O)Cn2c(N3CCCCC3)nc3c2c(=O)[nH]c(=O)n3C)c1 (stereo unspecified) to COc1ccc(C)cc1S(=O)(=O)Nc1cccc(Cl)c1Cl, the fluorescence intensity falls from 4090 to 2450.

First: Oc1ccc(CNc2ccccc2O)cc1
Second: O=C(c1cccc(Br)c1)N1CCN(C2=NS(=O)(=O)c3ccccc32)CC1
The fluorescence intensity of the first is lower: 3590 for the first, 5480 for the second.

Compared with COc1ccc2oc(=O)cc(CN3CCOCC3)c2c1, COc1ccc(C(N)c2csc(NC(=O)Nc3cccc(C(F)(F)F)c3)n2)cc1 (stereo unspecified) is lower in fluorescence intensity: 4180 for the first, 3490 for the second.

First: CCN(CC)CCNc1nc(-c2ccc(OC(F)F)cc2)c(C)s1
Second: O=C(NCCC(=O)N1O[C@@H]2C=C[C@H]1C2)OCC1c2ccccc2-c2ccccc21
The fluorescence intensity of the first is higher: 4700 for the first, 3360 for the second.

For CC(=O)c1ccc(-n2nnnc2SCC(=O)N2CCN(C(=O)c3ccco3)CC2)cc1, the fluorescence intensity was 2310.

In the case of CC(=NC1CCN(Cc2ccccc2)CC1)c1c(O)n(C)c(=O)n(C)c1=O, the fluorescence intensity is reported as 22500 (active).
In the case of CC(=NC1CCN(Cc2ccccc2)CC1)c1c(O)[nH]c(=O)[nH]c1=O, the fluorescence intensity is reported as 22800 (active).
In the case of CCn1c2ccccc2c2cc(NC(=O)C/C(C)=N/NC(=O)c3ccccc3N)ccc21, the fluorescence intensity is reported as 23100 (active).
For Cn1ncc(Br)c1C(=O)NCc1cccs1, the fluorescence intensity was 23700 (active).
For Clc1ccc(Cl)c(Oc2ccc(Oc3nc(Cl)ccc3Cl)cc2)n1, the fluorescence intensity was 16400 (active).
In the case of O=C(COC(=O)c1ccccc1NC(=O)c1ccco1)Nc1ccc2c(c1)OC(F)(F)O2, the fluorescence intensity is reported as 21800 (active).
With CC(C)Cn1cnc2c1c(=O)n(CC(O)c1ccccc1)c(=O)n2CC(C)C (stereo unspecified) the fluorescence intensity was 16100 (active).
With CCn1nc(C)c(NC(=O)/C=C/c2ccc(OC)c(COc3ccc(Br)cc3)c2)c1C the fluorescence intensity was 24100 (active).
With O=C(c1cc(-c2ccncc2)nc2ccccc12)N1CCC2(CC1)OCCO2 the fluorescence intensity was 23100 (active).
In the case of O=C(CN1CCN(S(=O)(=O)c2ccc(Cl)s2)CC1)NCc1ccc(Cl)cc1, the fluorescence intensity is reported as 19600 (active).
For O=C(NC(c1ccccc1)c1ccccc1)N1CCN(CCO)CC1, the fluorescence intensity was 20400 (active).
In the case of CSc1ccc(/C=N\NC(=O)COc2ccc(Cl)cc2Br)cc1, the fluorescence intensity is reported as 17700 (active).
For CC(=O)NS(=O)(=O)c1ccc(NC(=S)NC(=O)C(C)(C)C)cc1, the fluorescence intensity was 24700 (active).
With Cc1ccccc1CS(=O)(=O)CC1(O)CCN(C(=O)c2cccc(C(F)(F)F)c2)CC1 the fluorescence intensity was 20100 (active).
For Cn1c(=O)c2c(nc(N3CCCCCC3)n2CC(O)COc2ccc(Cl)cc2)n(C)c1=O (stereo unspecified), the fluorescence intensity was 21800 (active).
In the case of COc1ccc(OC)c(C(=O)c2coc3ccc(O)c(CN4CCOCC4)c23)c1, the fluorescence intensity is reported as 22400 (active).
With COc1ccc(S(=O)(=O)N2CCCC(C(=O)Nc3ccc(NC(=O)c4ccccn4)cc3)C2)cc1 (stereo unspecified) the fluorescence intensity was 22100 (active).
For COC(=O)c1ccc(NC(=O)c2ccccc2NS(=O)(=O)c2ccccc2)cc1, the fluorescence intensity was 20200 (active).
With COc1ccc(Cl)cc1S(=O)(=O)Nc1cccc(C(=O)O)c1 the fluorescence intensity was 22100 (active).
In the case of Cn1nnnc1SCC(=O)N1CCN(Cc2ccccc2)CC1, the fluorescence intensity is reported as 19800 (active).
